Data on 40 molecules can be found in PubChem BioAssay (NCATS).

Values joined by “and” are separate entries in the source; they are usually repeats but may differ in a detail not shown here. Equal values may be shown once. Records with an inconclusive call do not appear. A number with no mark means an inactive call. Calls follow the shape of the dose curve; as a rule, active = well fitted inhibition curve with a large enough effect in the signal ratio, with a control signal flat (not every such curve was filed as active); inconclusive = small, poorly fitted or top-dose-only effect, or effect the other way, or a change in a side signal; inactive = flat fitted curve, though single readings scatter; the % refers to the signal ratio.
% is scaled to controls: 0 for no effect and ±100 for the full control effect.

The target in this test is Thyroid hormone receptor beta (Homo sapiens) (UniProt P10828). Briefly: qHTS assay for small molecule antagonists of thyroid hormone receptor beta signaling (AID 588547).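 Also: cells stimulated with 0.4 nM T3 agonist during compound exposure; series mostly up to about 77 µM.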 As to conditions: TR-UAS-bla HEK293, beta-lactamase ratio, antagonist mode, 18 h. The source says: NIH Chemical Genomics Center [NCGC] U.S. Environmental Protection Agency [EPA] National Institutes of Environmental Health Sciences [NIEHS] National Toxicology Program [NTP] NCGC Assay Overview Thyroid hormone receptor (TR) belongs to nuclear hormone receptor superfamily. There are two subtypes for TR: TR-alpha and TR-beta. TR-beta plays a major role in regulating plasma cholesterol levels and it mediates the biological activities of thyroid hormone. Screening environmental chemicals on TR-beta signaling will provide important information for the mechanism of compound action.
Sequence of Thyroid hormone receptor beta (Homo sapiens) (P10828 whole entry, looked up): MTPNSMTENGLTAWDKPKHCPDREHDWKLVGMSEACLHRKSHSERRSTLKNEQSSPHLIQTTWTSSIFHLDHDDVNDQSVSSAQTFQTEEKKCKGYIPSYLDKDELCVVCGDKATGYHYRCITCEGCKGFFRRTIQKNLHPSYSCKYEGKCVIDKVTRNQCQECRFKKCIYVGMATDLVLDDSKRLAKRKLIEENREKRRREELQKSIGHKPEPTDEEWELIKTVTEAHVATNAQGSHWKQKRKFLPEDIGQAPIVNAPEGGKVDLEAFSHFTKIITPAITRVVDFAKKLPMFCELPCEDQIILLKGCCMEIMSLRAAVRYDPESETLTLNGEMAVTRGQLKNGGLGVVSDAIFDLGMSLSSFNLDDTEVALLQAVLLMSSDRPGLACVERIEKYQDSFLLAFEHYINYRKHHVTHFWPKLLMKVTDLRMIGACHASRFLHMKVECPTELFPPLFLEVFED
NCGC Assay Protocol Summary Using a beta-lactamase reporter-gene under control of the TR response element, a cell-based assay [GeneBLAzer TR-UAS-bla-GripTite assay developed by Invitrogen] was used to measure TR-beta signaling in antagonist mode. TR-UAS-bla-GripTite HEK 293 cells were used with assay medium containing 2% charcoal/dextran FBS, 0.1 mM NEAA and 1 mM sodium pyruvate. The assay was performed in clear bottom black Greiner 1536-well plates. Library compounds were measured for their ability to inhibit the reporter gene activity. Compounds were screened in a titration series in 1536-well format. The fluorescence intensity (405 nm excitation, 460/530 nm emission) was measured using an EnVision plate reader. […] Concentration-response titration points for each compound were fitted to the Hill equation yielding concentrations of half-maximal inhibition (IC50) and maximal response (efficacy) values. qHTS protocol for TR-beta beta-lactamase assay in antagonist mode [Step] [Parameter] [Value] [Description] 1. Reagent; 5 uL; 2500 cells/well 2. Incubation; 37 C for 4 hrs 3. Compounds; 23 nL; 0.59 nM to 92 uM 4. Controls (DMSO); 23 nL 5. Agonist (Stimulator); 1uL; T3 at 0.4nM (final) concentrations 6. Incubation; 37 C for 18 hrs 7. Detection reagent; 1 uL of CCF4-dye 8. Incubation; RT for 2 hrs 9. Detection; Fluorescence; Envision plate reader
For orientation: qHTS replaces the single test concentration by a dilution series.
Take `Cc1cc(C2(c3cc(C)c(O)cc3C)OS(=O)(=O)c3ccccc32)c(C)cc1O`: the activity change % (negative = inhibition) is -15%.

Take `CC(=O)c1cc(C)oc1C`: the activity change % (negative = inhibition) was -4.91%.

For `Cc1cccc(C(=O)O)c1`, the activity change % (negative = inhibition) is 2.36%.

As for `Cc1cccc(C(=O)O)c1[N+](=O)[O-]`, the activity change % (negative = inhibition) was -11.8%.

On to `c1ccsc1`, for which the activity change % (negative = inhibition) is -13.7%.

Consider `Cc1ccccc1C#N`, for which the activity change % (negative = inhibition) is 4.81%.

For the molecule `Cc1ccco1`, the activity change % (negative = inhibition) is 12.3%.

Regarding `O=[N+]([O-])c1ccc2nc[nH]c2c1`, the activity change % (negative = inhibition) is 5.36%.

Turning to `CCCCC(=O)N(C)C`, the activity change % (negative = inhibition) is 6.71%.

As to `O=C(O)c1ccc(C(=O)O)cc1`, the activity change % (negative = inhibition) is -2.68% and 4.87%.

`Cc1cccc2ccccc12`: the activity change % (negative = inhibition) was 12.2%.

Turning to `O=C1CCCCC1`, the activity change % (negative = inhibition) was -11.2%.

For `CC(C)C=O`, the activity change % (negative = inhibition) was -10%.

As to `CCOc1cccc(N)c1`, the activity change % (negative = inhibition) was -0.0909%.

On to `OC/C(Br)=C(\Br)CO`, for which the activity change % (negative = inhibition) is -11.8%.

`CCCCC(CC)CNCC(CC)CCCC` (stereo not given): the activity change % (negative = inhibition) is 4.7%.

Turning to `CCCCCCCCC/C=C/CC1CC(=O)OC1=O` (stereo not given), the activity change % (negative = inhibition) was 2.72%.

As to `CNC(=O)c1ccccc1`, the activity change % (negative = inhibition) was -4.06%.

On to `N#Cc1ccccc1`, for which the activity change % (negative = inhibition) is 1.08%.

Consider `CCCCC=O`, for which the activity change % (negative = inhibition) was -3.59%.

As to `C1CCCC1`, the activity change % (negative = inhibition) was -1.41%.

Take `C=C(C)C(=O)OCCCCCC`: the activity change % (negative = inhibition) is 6.42%.

Regarding `CC(=O)Nc1cccc(N)c1`, the activity change % (negative = inhibition) was -3.78%.

For `CCC(C)(C)C`, the activity change % (negative = inhibition) was -4.13%.

With `O=[N+]([O-])c1cccc(C(F)(F)F)c1`, the activity change % (negative = inhibition) was 8.91%.

In the case of `CC#N`, the activity change % (negative = inhibition) is 12.3%.

As for `Nc1cccc([N+](=O)[O-])c1`, the activity change % (negative = inhibition) was -4.44%.

In the case of `OC1CCCC1`, the activity change % (negative = inhibition) is 8.64%.

Consider `CC(=O)OCc1ccco1`, for which the activity change % (negative = inhibition) was -12.4%.

For the molecule `CC(=O)OC(C)=O`, the activity change % (negative = inhibition) was 16.3%.

Consider `CC/C=C1/OC(=O)c2ccccc21`, for which the activity change % (negative = inhibition) is 10.4%.

With `NC(=O)c1cccc([N+](=O)[O-])c1`, the activity change % (negative = inhibition) was 12.3%.

For the molecule `O=[N+]([O-])c1c(Cl)cc(Cl)cc1Cl`, the activity change % (negative = inhibition) is 3.07%.

Take `O=C(O)CNC(=O)c1ccc([N+](=O)[O-])cc1`: the activity change % (negative = inhibition) was 4.89%.

On to `CCCC(Cl)CCCC(Cl)CCC(Cl)CCC(Cl)CCC(Cl)CCCC(Cl)CCC` (stereo not given), for which the activity change % (negative = inhibition) was -14.9%.

Take `Cc1cc(C)cc(O)c1`: the activity change % (negative = inhibition) was 2.53%.

For the molecule `O=C(O)c1c(Cl)cccc1Cl`, the activity change % (negative = inhibition) was 3.89%.

With `CC(N)CN` (stereo not given), the activity change % (negative = inhibition) was -4.82%.

Take `Nc1c(Cl)cc(Cl)cc1Cl`: the activity change % (negative = inhibition) is 14.8%.

As to `C=CCCCCCCC=C`, the activity change % (negative = inhibition) is -6.39%.
